Most compounds without a hit are left out; they make up all but 8.7% or so of the library.
VACV mCherry inh – qHTS for Stage-Specific Inhibitors of Vaccinia Orthopoxvirus: mCherry Reporter Primary qHTS. Vaccinia virus mCherry reporter infection, fluorescence. Potency, µM (doses to about 36.5 µM), inactives show at the highest dose activity change, negative = inhibition, hits mostly inhibitors. 310,000 tested, 0.63% active. AID 720579, 2013; calls by dose curve; tested in A549 cells; note: nearly all actives have a fitted effect of over 35% in size
AMA1-RON2 inh – qHTS for Inhibitors of AMA1-RON; Towards Development of Antimalarial Drug Lead: Primary Screen | Plasmodium falciparum AMA1 (3D7) - RON2 peptide interaction | AlphaScreen AMA1-biotinylated RON2 peptide binding | Potency, µM (titrated, usually from 58.2 µM), without a hit: top-dose activity change, negative = inhibition, actives largely listed as inhibitors | 360,000 tested, 0.2% active;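 note: 0% = vehicle wells and -100% = peptide control; nearly all actives have a fitted effect of over 45% in size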
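AMA1 (3D7) with his tag at 25 nM final met compounds first, then biotinylated RON2 peptide at 25 nM; detection used donor plus acceptor beads, 10 µg/mL apiece, read by AlphaScreen after 30 min at room temperature.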
Vaccinia Venus – qHTS for Stage-Specific Inhibitors of Vaccinia Orthopoxvirus: Venus Reporter Primary qHTS; Vaccinia virus Venus reporter expression, fluorescence; AID 720580, 2013; 330,000 tested, 0.46% active; Potency, µM (highest dose often 36.5 µM), without a hit: top-dose activity change, negative = inhibition, hits mostly inhibitors; calls by dose curve; tested in A549 cells; note: nearly all actives have a fitted effect of over 30% in size
Pf growth 48h – Primary qHTS for delayed death inhibitors of the malarial parasite plastid, 48 hour incubation; P. falciparum luciferase growth in erythrocytes, 48 h; Potency, µM (doses to about 28.7 µM), without a hit: at the top dose activity change, negative = inhibition, usual class: inhibitors; 310,000 tested, 5.9% active; AID 504832, 2011
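Parasite viability was followed by luminescence of a genomically integrated firefly luciferase. Cultures held 0.1% parasitemia at 2% hematocrit (final), incubated under 5% CO2 at 37 C.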
Pf growth 96h – Primary qHTS for delayed death inhibitors of the malarial parasite plastid, 96 hour incubation; 320,000 tested, 6.9% active; P. falciparum luciferase reporter growth, 96 h; AID 504834, 2011; Potency, µM (titrated, usually from 28.7 µM), inactives show at the highest dose activity change, negative = inhibition, most hits filed as inhibitors
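Luminescence readout: decreased luciferase signal marks inhibited growth of reporter-expressing P. falciparum in infected red cells (2% hematocrit, 0.05% parasitemia final), exposed to compound two generations (96 h, 37 C, 5% CO2).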
The depositor's hits bear a star; i = inactive; ? = inconclusive; . = no result given; [ ] = remark or other dose. Unless noted, calls come from the whole dose curve; as a rule, active = well fitted curve in the direction sought with a large enough effect; inconclusive = small, poorly fitted or top-dose-only effect, or another doubt; inactive = no such curve, though single readings can be large; an effect the other way counts as inactive or inconclusive. Unless noted, % is set by controls: 0 for no effect and ±100 for the full control effect; potency is the fitted concentration of half-maximal effect.

SMILES | VACV mCherry inh | AMA1-RON2 inh | Vaccinia Venus | Pf growth 48h | Pf growth 96h
CCOC(=O)N1CCN(S(=O)(=O)c2ccc(C(=O)N(CCCN(C)C)c3nc4ccc(CC)cc4s3)cc2)CC1 | -29% | -22% | -25% | 6.6µM* | ?
CC1CCN(Cc2c(C(=O)N/N=C/c3ccc(C(C)C)cc3)nnn2-c2nonc2N)CC1 | -13% | 16% | -11% | ? | 1.7µM*
O=C(c1ccncc1)N1c2ccccc2Sc2ccccc21 | . | -11% | . | -7% | 11%
COCc1cc(CN(C)C(=O)c2oc3c(F)cccc3c2C)[nH]n1 | -26% | -9% | -12% | 11% | 13µM*
O=C(COc1ccc(F)cc1)N1c2ccccc2CCc2ccccc21 | i | -4% | 0% | ? | ?
CC(=O)Oc1c(Cl)cc(Cl)cc1/C=C/c1ccc2ccccc2n1 | . | 96% | . | -11% | -12%
O=C(Nc1cccc(S(=O)(=O)N2CCCC2)c1)c1cc(S(=O)(=O)N2CCOCC2)ccc1F | -8% | 0% | -13% | 9.3µM* | ?
CC1(C)N=C(N)N=C(N)N1c1ccc(CCCCc2ccccc2)cc1 | 3.2µM* | -3% | ? | . | .
Cc1ccc(CCN=c2c([N+](=O)[O-])nn(-c3ccccc3)n2O)cc1 | -16% | -27% | -15% | ? | 0%
COc1ccc(CCn2c3c(c(=O)[nH]c2=S)CN(Cc2ccccc2)CN3)cc1OC | -26% | . | -18% | . | .
CSc1ccc(CCNC(=O)CCc2c(C)nc3c(c(C)nn3-c3ccc(C)c(C)c3)c2C)cc1 | -8% | . | -9% | . | .
Cc1nnc(SCC(=O)Nc2nc(-c3ccc(F)cc3)cs2)[nH]c1=O | 13µM* | -8% | ? | 24% | -11%
O=C(c1ccc2c(c1)N(Cc1ccc(Cl)cc1)C(=O)c1ccccc1S2=O)N1CCCCC1 (stereo not drawn) | -11% | . | -11% | . | .
CO/N=C/C(c1ccc(Cl)nc1)S(=O)(=O)c1ccccc1 (stereo not drawn) | . | 7% | . | -16% | -3%
COc1cc(C)c(CN2CCOc3ccc(C(O)c4cccnc4)cc3C2)cc1C (stereo not drawn) | -9% | . | -4% | . | .
COc1ccc(NC2=C(c3ccc(OC)cc3)C(=O)c3ccccc32)cc1 | -18% | 1% | -1% | 0.66µM* | ?
CCCCNCCCOc1cccc(Cl)c1 | . | 0% | . | ? | 7%
Cc1oc(-c2ccccc2F)nc1CS(=O)(=O)CC(=O)NCCN1CCCC1 | -8% | -7% | -11% | ? | 38%
COC(=O)CN1C(C(=O)c2ccccc2)=C(OC(=O)c2ccc(C)cc2)c2ccccc2S1(=O)=O | -15% | . | -20% | . | .
O=C(C[n+]1cccc2cccc(O)c21)c1ccc(F)cc1 | -12% | . | -6% | . | .
CC(C)Cn1c(C(C)C)nc([N+](=O)[O-])c1Sc1ccc(Cl)cn1 | . | 3% | . | 9.3µM* | 9.3µM*
COc1ccc(S(=O)(=O)N2CCCCCC2)cc1NC(=O)CN(C)Cc1ccc2c(c1)OCO2 | . | 32% | . | 12µM* | ?
COc1cccc(Cc2nc3ccccc3nc2SCC(=O)Nc2cccc(C)c2)c1 | -19% | . | -9% | . | .
CCCCSc1nnc(-c2ccc(NC(C)=O)cc2)n1C | -14% | -5% | -11% | -26% | 7.4µM*
C=CCn1c(O)c(C(C)=Nc2ccc(N(C)C)cc2)c(=O)[nH]c1=O | . | -12% | . | 12µM* | .
SMILES | VACV mCherry inh | AMA1-RON2 inh | Vaccinia Venus | Pf growth 48h | Pf growth 96h
Cc1cc(=O)n(CC(=O)Nc2ccc([N+](=O)[O-])cc2)c(-n2nc(C)cc2C)n1 | -16% | . | -6% | . | .
Cc1ccccc1-c1nc(CS(=O)(=O)CC(=O)Nc2cccc(C(F)(F)F)c2)c(C)o1 | -9% | . | -2% | . | .
CN(C)c1ccc(/C=C/c2ccnc3ccc(N)cc23)cc1 | ? | . | 29% | . | .
O=C1OC2(O)C3C4C=CC(C4)C3C(=O)N2c2ccccc21 (stereo not drawn) | . | -4% | . | 2.3µM* | 46%
Cc1ccc(C)c(NC(=O)COc2coc(CN3CCc4ccccc43)cc2=O)c1 | -17% | -11% | -19% | ? | ?
COc1ccc(Cn2nnnc2CN(Cc2cc3cc(C)ccc3[nH]c2=O)C2CCCC2)cc1 | -5% | 0% | -24% | ? | -16%
O=C(CN1CCN(C2CCCCC2)CC1)c1c[nH]c2ccccc12 | -6% | -7% | -2% | 19% | ?
COc1ccc(S(=O)(=O)N2CCOCC2)cc1NC(=O)c1c(-c2ccccc2)noc1C | 0% | -12% | -3% | ? | 10µM*
CCCCNS(=O)(=O)c1ccc(NC(=O)c2c(-c3ccccc3Cl)noc2C)cc1 | -30% | 10% | -20% | . | 5.2µM*
Cc1ccc(C)c(N2CCN(C(=O)Cn3cnc4nc5c(cc4c3=O)CCCC5)CC2)c1 | -26% | . | -30% | . | .
O=C(C1CC1)N1CCc2cc(Br)cc(S(=O)(=O)NCCCN3CCCCC3)c21 | -27% | -1% | -11% | -7% | 0%
Cc1ccccc1Nc1nnc(-c2ccc(C)c(S(=O)(=O)NCC3CCCO3)c2)c2ccccc12 (stereo not drawn) | -16% | . | -3% | . | .
O=C(Nc1nnc(-c2ccco2)o1)c1ccc(S(=O)(=O)N2CCCC2)cc1 | . | 75% | . | 12µM* | ?
Nc1nc(-c2ccc(Oc3ccccc3)cc2)cs1 | . | 10% | . | 36% | ?
CC1Oc2ccccc2C=C1/C=N/NC(=O)c1ccccc1 (stereo not drawn) | -21% | 16% | -5% | 2.9µM* | ?
COc1ccccc1NC(=O)CSc1oc(-c2ccc(F)cc2)nc1S(=O)(=O)c1ccc(Br)cc1 | 14µM* | . | ? | . | .
CCOC(=O)c1[nH]c2cc3c(cc2c1NC(=O)CN1CC(C)CC(C)C1)OCO3 (stereo not drawn) | -3% | 11% | -9% | -2% | 5.9µM*
Cc1ccc(C(=O)CC(=O)c2cc(Cl)ccc2O)cc1 | i | 54% | -27% | ? | .
CCN1CCN(Cc2nc3c(c(=O)n(C)c(=O)n3C)n2CCc2ccccc2)CC1 | 4% | 0% | 3% | 4% | 12µM*
COc1ccccc1C(CNC(=O)c1ccc(OCc2c(C)noc2C)cc1)N1CCCC1 (stereo not drawn) | . | 3% | . | 10µM* | 10µM*
O=C(CCNS(=O)(=O)c1ccc(Br)s1)N1CCN(c2ccccc2)CC1 | i | -8% | -13% | -6% | 12µM*
O=C(Nc1ccc(Cl)cc1)Nc1nnc(SCc2ccc(Cl)cc2)s1 | . | -8% | . | -7% | 5.2µM*
CCn1c2ccccc2c2cc(CN3CCOc4ccc(C(O)c5cccnc5)cc4C3)ccc21 (stereo not drawn) | -20% | . | ? | . | .
c1ccc2c(Cc3c[nH]c4ccccc34)c[nH]c2c1 | -10% | . | -9% | . | .
O=C(Cc1ccc(Cl)c(Cl)c1)Nc1ccccc1N1CCOCC1 | -10% | -22% | -8% | 0% | -29%
O=C(c1ccccc1)N1N=C(C(F)(F)F)CC1(O)c1ccccc1 (stereo not drawn) | . | 25% | . | 0% | -12%
O=c1c2oc3ccccc3c2n(Cc2cccc(F)c2)c(=O)n1Cc1ccc2c(c1)OCO2 | -9% | . | 0% | . | .

Source: PubChem BioAssay
